Experimental findings from PubChem BioAssay (NCATS) are described below.

Results filed as inconclusive are left out. Values without a mark were called inactive. The source made the active and inactive calls. Calls come from the whole dose curve; as a rule, active = well fitted inhibition curve with a large enough effect; inconclusive = small, poorly fitted or top-dose-only effect; inactive = flat fitted curve, though single readings scatter.

One experiment deals with HEK293. The experiment in a line: Cytotoxic Profiling of Annotated Libraries Using Quantitative High-Throughput Screening (AID 1296008). For max response: % is set by controls: 0 for no effect and ±100 for the full control effect. Note: potency is the fitted concentration of half-maximal effect. The conditions noted are these: Five cell lines viability, CellTiter-Glo ATP luminescence, 48-72 h; max response: active compounds read low. Put shortly: (§1)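 Cells exposed to compounds for 48 or 72 hr at 37 degrees Celsius. Viability read as ATP-coupled luminescence with CellTiter-Glo after 10 min at room temperature.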

The subject of another experiment is KB-3-1. The description is as above. The settings on record: Five cell lines viability, CellTiter-Glo ATP luminescence, 48-72 h; max response: active compounds read low. The essentials:
as §1
A general note: In ATP-based viability assays light output follows the ATP content of the culture.

In another experiment the test system is NIH3T3. The description is as above. The settings on record: Five cell lines viability, CellTiter-Glo ATP luminescence, 48-72 h; max response: active compounds read low. The essentials: as §1
For the next experiment, the system named is CRL-7250. The experiment in a line: qHTS assay to identify novel small-molecules to repurpose for Merkel cell carcinoma treatment (AID 1296009). The settings on record: MCC and control cell lines, CellTiter-Glo viability, 72 h; at 44.8 µM (top of the series) unless noted. The essentials: (§2)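 Dose-response viability screen; 72 hr exposure at 37 degree celsius; CellTiter-Glo added, 10 min room temperature, luminescence read; RLUs scaled between no-cell and DMSO wells.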
(Quantitative high-throughput screening tests each substance at several concentrations.)

For experiment [1], the system named is HaCat. Nature of the experiment: Cytotoxic Profiling of Annotated Libraries Using Quantitative High-Throughput Screening (AID 1296008). For max response: % is set by controls: 0 for no effect and ±100 for the full control effect. Note: potency is the fitted concentration of half-maximal effect. The settings on record: Five cell lines viability, CellTiter-Glo ATP luminescence, 48-72 h; max response: active compounds read low. Put shortly:
as §1

The test system of experiment [2] is HACAT. The experiment in a line: qHTS assay to identify novel small-molecules to repurpose for Merkel cell carcinoma treatment (AID 1296009). The conditions noted are these: MCC and control cell lines, CellTiter-Glo viability, 72 h; at 44.8 µM (top of the series) unless noted. The essentials: as §2
The next experiment concerns W2. Nature of the experiment: qHTS profiling for inhibitors of Plasmodium falciparum proliferation (AID 504749). Note: potency is the fitted concentration of half-maximal effect. The conditions noted are these: P. falciparum in erythrocytes, SYBR Green DNA, 72 h; series mostly up to 28.7 µM. The essentials: (§3)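 Each compound contacts P. falciparum-infected red blood cells for 72 h at 37 C; lysis buffer (Tris, EDTA, saponin, Triton X, SYBR Green I) is added and fluorescence measured next morning; values normalized to controls.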

The next experiment has as its system TAB165. The experiment is described as above. The conditions noted are these: P. falciparum in erythrocytes, SYBR Green DNA, 72 h; series mostly up to 28.7 µM. Put shortly: as §3
Note: nearly all actives have a fitted effect of over 60% in size.

With `CC(=O)O[C@@]12CO[C@H]1C[C@H](O)[C@@]1(C)C(=O)[C@H](O)C3=C(C)[C@@H](O)C[C@@](O)([C@@H](OC(=O)c4ccccc4)[C@@H]21)C3(C)C`, the Potency is 2.96 µM (active) with HEK293, 3.32 µM (active) with KB-3-1 and 14.8 µM (active) in the experiment on NIH3T3.

Turning to `COc1cc2c(cc1OC)C(=O)CC2`, the compound was classed as inactive with CRL-7250.

In the case of `c1ccc(CCCN2CCN(CCOC(c3ccccc3)c3ccccc3)CC2)cc1`, the Potency in the experiment with NIH3T3 was 16.6 µM (active).

With `CCCCCCCCc1ccc(O)cc1`, the Potency in the experiment with HaCat [1] is 24.6 µM (active). Moreover, the max response with KB-3-1 is -0.951%.

`C=CCC1=C(C)C(OC(=O)C2C(C=C(C)C)C2(C)C)CC1=O` (configuration not stated): in the experiment with HEK293, the Potency is 19.3 µM (active). Moreover, the compound was called inactive in the experiment on HaCat [1]. Further, the max response in the experiment with KB-3-1 was -7.18%. In the experiment on HACAT [2], the outcome was “inactive [at 92 µM]”.

Regarding `c1cc2ccc3cccc4ccc(c1)c2c34`, the max response in the experiment on KB-3-1 is -15.2%; with NIH3T3 it was -19.4%.

As for `CN[C@@H]1C[C@@H](c2ccc(Cl)c(Cl)c2)c2ccccc21`, the Potency in the experiment on W2 was 4.78 µM (active). The max response in the experiment with KB-3-1 is -9.15%.

`Nc1ccc(S(=O)(=O)Nc2ccccc2)cc1`: the outcome in the experiment on CRL-7250 was inactive.

Consider `C[C@]12COC(=O)C[C@@H]1CC[C@@H]1[C@H]2CC[C@@]2(C)[C@H]1CC[C@]2(C)O`, for which the compound was classed as inactive with HaCat [1] and with HACAT [2]. The max response is 0.496% in the experiment with KB-3-1 and -1.39% in the experiment on NIH3T3.

Regarding `CCCCc1ccc(C(=O)O)nc1`, the Potency result in the experiment on TAB165 and in the experiment with W2 was “inactive” each time. Further, the max response in the experiment on KB-3-1 was 2.2%.

`c1ccc(C2(c3ccccc3)CC2C2=NCCN2)cc1` (configuration not stated): the Potency entry with TAB165 was “inactive”. For the same compound, in the experiment with KB-3-1, the max response is -1.25%.

As for `CCOC(=O)[C@@H](N)CCC(=O)N[C@@H](CSCc1ccccc1)C(=O)N[C@@H](C(=O)OCC)c1ccccc1`, in the experiment on CRL-7250, the compound was classed as inactive.

For the compound `CN1CCN(c2c(F)cc3c(=O)c(C(=O)O)cn4c3c2OCN4C)CC1`, the outcome in the experiment on CRL-7250 was “inactive [at 17.4 µM]”.

With `O=[N+]([O-])c1cccc(S(=O)(=O)NCCNS(=O)(=O)c2cccc([N+](=O)[O-])c2)c1`, the compound was called inactive in the experiment with CRL-7250.

Consider `N=c1c2c(-c3ccccc3)c(-c3ccccc3)n(Cc3ccccc3)c2ncn1C1CCC(O)CC1` (configuration not stated), for which the Potency in the experiment on HEK293 was 0.418 µM (active). The max response with HaCat [1] was -23%; in the experiment with NIH3T3, -14.3%.

As to `CC(C)[C@H]1C(=O)N[C@H](CO)Cc2c[nH]c3cccc(c23)N1C`, the results for the max response with HaCat [1], with KB-3-1 and in the experiment on NIH3T3 were -1.9%, 9.88% and -1.36%, respectively.

Take `CC(C)[C@H](CO)Nc1nc(Nc2ccc(C(=O)O)c(Cl)c2)c2ncn(C(C)C)c2n1`: in the experiment with CRL-7250, the outcome is “inactive [at 17.4 µM]”.

Regarding `CC(=CCCC1=CCC(C2=CC(=O)OC2O)OC1O)CCC1=C(C)CCCC1(C)C` (configuration not stated), the max response with HaCat [1] is -18.3%; with KB-3-1, -6.74%; in the experiment on NIH3T3 it was -0.889%.

On to `COc1ccc(CCN2CCN(CCCc3ccccc3)CC2)cc1OC`, for which, in the experiment with CRL-7250, the call was inactive.

In the case of `C=CCN1CC[C@]23CCCCC2[C@H]1Cc1ccc(O)cc13` (some centres not stated), in the experiment with TAB165, the Potency result was “inactive”.

For `CN1C2CCC1CC(OC(=O)c1cc(Cl)cc(Cl)c1)C2` (configuration not stated), the Potency entry in the experiment with TAB165 is “inactive”. Also, the Potency in the experiment with W2 was 10.7 µM (active).
